# In PubChem BioAssay AID1159580 (chemical genetic matrix, 2015):
# The whole screen tested about 5,500 compounds, of which about 2,000 (36%) were called active. Another 18% or so got no clear call; they are omitted. Some of the results follow. A number with no mark means an inactive call. Cut-off read from the data, not from the text of the source: active = normalized growth mostly below about 0.91 (no sharp cut-off); inconclusive = no clear call, values can overlap the other calls; inactive = mostly above about 0.92.
# Test: chemical genetic growth profiling, strain panel (AID 1159580);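 note: tested at 20 µM; growth read once vehicle control cultures reached saturation at 30 °C; 1 = growth at the plate median or of vehicle wells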
# Settings: S. cerevisiae deletion strains, growth OD
smiles,measurement,setting,value
CC1=C(O)C(=O)C=C2C1=CC=C1[C@@]2(C)CC[C@@]2(C)[C@@H]3C[C@](C)(C(=O)O)CC[C@]3(C)CC[C@]12C,normalized growth,"locus YJR066W, strain TOR1, stronger effect = lower value",0.792 (active)
same,normalized growth,"locus YKL009W, strain mrt4, stronger effect = lower value",0.908
same,normalized growth,"locus YKL068W, stronger effect = lower value",0.895 (active)
same,normalized growth,"locus YKL085W, strain MDH1 (second series), stronger effect = lower value",0.941
same,normalized growth,"locus YKL085W, strain MDH1, stronger effect = lower value",0.941
same,normalized growth,"locus YKL160W, strain elf1, stronger effect = lower value",0.541 (active)
same,normalized growth,"locus YKL190W, strain CNB1, stronger effect = lower value",0.315 (active)
same,normalized growth,"locus YKR001C, strain vps1, stronger effect = lower value",0.13 (active)
same,normalized growth,"locus YKR026C, strain gcn3, stronger effect = lower value",0.852 (active)
same,normalized growth,"locus YKR091W, strain srl3, stronger effect = lower value",0.843 (active)
same,normalized growth,"locus YLL001W, strain dnm1, stronger effect = lower value",0.617 (active)
same,normalized growth,"locus YLL026W, stronger effect = lower value",0.74 (active)
same,normalized growth,"locus YLL041C, strain sdh2, stronger effect = lower value",0.764 (active)
same,normalized growth,"locus YLR027C, strain aat2, stronger effect = lower value",0.502 (active)
same,normalized growth,"locus YLR039C, strain RIC1, stronger effect = lower value",0.157 (active)
same,normalized growth,"locus YLR058C, strain SHM2, stronger effect = lower value",0.224 (active)
same,normalized growth,"locus YLR102C, strain apc9, stronger effect = lower value",0.83 (active)
same,normalized growth,"locus YLR113W, strain HOG1, stronger effect = lower value",0.472 (active)
same,normalized growth,"locus YLR221C, strain rsa3, stronger effect = lower value",0.419 (active)
same,normalized growth,"locus YLR258W, strain gsy2, stronger effect = lower value",0.541 (active)
same,normalized growth,"locus YLR262C, strain YPT6 (second series), stronger effect = lower value",0.149 (active)
same,normalized growth,"locus YLR262C, strain YPT6, stronger effect = lower value",0.182 (active)
same,normalized growth,"locus YLR268W, strain sec22, stronger effect = lower value",0.355 (active)
same,normalized growth,"locus YLR320W, strain mms22, stronger effect = lower value",0.256 (active)
same,normalized growth,"locus YLR330W, strain CHS5, stronger effect = lower value",0.253 (active)
same,normalized growth,"locus YLR342W, strain FKS1 (second series), stronger effect = lower value",0.336 (active)
same,normalized growth,"locus YLR342W, strain FKS1, stronger effect = lower value",0.387 (active)
same,normalized growth,"locus YLR357W, strain rsc2, stronger effect = lower value",0.731 (active)
same,normalized growth,"locus YLR370C, strain arc18, stronger effect = lower value",0.704 (active)
same,normalized growth,"locus YLR371W, strain rom2, stronger effect = lower value",0.418 (active)
same,normalized growth,"locus YLR384C, strain iki3, stronger effect = lower value",0.759 (active)
same,normalized growth,"locus YLR418C, strain cdc73, stronger effect = lower value",0.176 (active)
same,normalized growth,"locus YML016C, strain PPZ1, stronger effect = lower value",0.547 (active)
same,normalized growth,"locus YML032C, strain rad52, stronger effect = lower value",0.533 (active)
same,normalized growth,"locus YML120C, strain ndi1, stronger effect = lower value",0.608 (active)
same,normalized growth,"locus YML124C, strain tub3, stronger effect = lower value",0.738 (active)
same,normalized growth,"locus YMR058W, strain fet3, stronger effect = lower value",0.0928 (active)
same,normalized growth,"locus YMR078C, strain ctf18, stronger effect = lower value",0.472 (active)
same,normalized growth,"locus YMR125W, strain sto1, stronger effect = lower value",0.827 (active)
same,normalized growth,"locus YMR129W, stronger effect = lower value",0.795 (active)
same,normalized growth,"locus YMR205C, strain PFK2, stronger effect = lower value",0.337 (active)
same,normalized growth,"locus YMR223W, strain ubp8, stronger effect = lower value",0.581 (active)
same,normalized growth,"locus YMR231W, strain pep5, stronger effect = lower value",0.365 (active)
same,normalized growth,"locus YMR263W, strain SAP30, stronger effect = lower value",0.561 (active)
same,normalized growth,"locus YMR307W, strain GAS1, stronger effect = lower value",0.252 (active)
same,normalized growth,"locus YNL067W, strain RPL9B, stronger effect = lower value",0.518 (active)
same,normalized growth,"locus YNL071W, strain lat1, stronger effect = lower value",0.11 (active)
same,normalized growth,"locus YNL183C, strain NPR1, stronger effect = lower value",0.728 (active)
same,normalized growth,"locus YNL209W, strain ssb2, stronger effect = lower value",0.303 (active)
same,normalized growth,"locus YNL233W, strain BNI4, stronger effect = lower value",0.287 (active)
same,normalized growth,"locus YNL248C, strain rpa49, stronger effect = lower value",0.708 (active)
same,normalized growth,"locus YNL250W, strain rad50, stronger effect = lower value",0.887 (active)
same,normalized growth,"locus YNL271C, strain bni1, stronger effect = lower value",0.882 (active)
same,normalized growth,"locus YNL298W, strain CLA4, stronger effect = lower value",0.918
same,normalized growth,"locus YNL307C, strain MCK1, stronger effect = lower value",0.093 (active)
same,normalized growth,"locus YNL322C, strain KRE1 (second series), stronger effect = lower value",0.937
same,normalized growth,"locus YNR049C, strain mso1, stronger effect = lower value",0.781 (active)
same,normalized growth,"locus YNR052C, strain pop2, stronger effect = lower value",0.664 (active)
same,normalized growth,"locus YOL012C, strain htz1",0.278
same,normalized growth,"locus YOL147C, strain pex11, stronger effect = lower value",0.137 (active)
same,normalized growth,"locus YOR001W, strain rrp6, stronger effect = lower value",0.678 (active)
same,normalized growth,"locus YOR061W, strain CKA2, stronger effect = lower value",0.509 (active)
same,normalized growth,"locus YOR069W, strain VPS5, stronger effect = lower value",0.638 (active)
same,normalized growth,"locus YOR070C, strain gyp1, stronger effect = lower value",0.449 (active)
same,normalized growth,"locus YOR080W, strain dia2, stronger effect = lower value",0.674 (active)
same,normalized growth,"locus YOR083W, strain WHI5, stronger effect = lower value",0.624 (active)
same,normalized growth,"locus YOR106W, strain vam3, stronger effect = lower value",0.244 (active)
same,normalized growth,"locus YOR136W, strain idh2, stronger effect = lower value",0.765 (active)
same,normalized growth,"locus YOR144C, strain elg1, stronger effect = lower value",0.304 (active)
same,normalized growth,"locus YOR184W, strain ser1, stronger effect = lower value",0.173 (active)
same,normalized growth,"locus YOR231W, strain MKK1, stronger effect = lower value",0.75 (active)
same,normalized growth,"locus YOR265W, strain rbl2, stronger effect = lower value",0.552 (active)
same,normalized growth,"locus YOR270C, strain vph1, stronger effect = lower value",0.236 (active)
same,normalized growth,"locus YOR290C, strain snf2, stronger effect = lower value",0.249 (active)
same,normalized growth,"locus YOR316C, strain cot1, stronger effect = lower value",0.698 (active)
same,normalized growth,"locus YPL051W, strain arl3, stronger effect = lower value",0.209 (active)
same,normalized growth,"locus YPL078C, strain atp4, stronger effect = lower value",0.528 (active)
same,normalized growth,"locus YPL106C, strain sse1, stronger effect = lower value",0.435 (active)
same,normalized growth,"locus YPL240C, strain hsp82, stronger effect = lower value",0.444 (active)
same,normalized growth,"locus YPL241C, strain CIN2, stronger effect = lower value",0.565 (active)
same,normalized growth,"locus YPL256C, strain CLN2, stronger effect = lower value",0.663 (active)
same,normalized growth,"locus YPR119W, strain clb2, stronger effect = lower value",0.61 (active)
same,normalized growth,"locus YPR141C, strain kar3, stronger effect = lower value",0.886 (active)
same,normalized growth,"locus YPR163C, strain tif3, stronger effect = lower value",0.257 (active)
same,normalized growth,"locus YPR167C, strain met16, stronger effect = lower value",0.538 (active)
same,normalized growth,"strain wtn01, stronger effect = lower value",0.436 (active)
